# Source: PubChem (several laboratories)
# proKLK7 act: proKLK7 zymogen activators, primary screen, biochemical, fluorescence intensity; Kallikrein-7 (Homo sapiens), P49862; purified proKLK7, EDANS-DABCYL substrate fluorescence; 100% is mature enzyme control, 0% vehicle; activation, % at 7 µM; 370,000 compounds, 0.9% hits; AID 652039, 2013;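 active means activation above the mean of all tested compounds plus 3 SD, computed per campaign excluding outliers beyond control limits, cut at about 13% in these data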
# Pemphigus Ab inh: inhibitors of pemphigus antibody binding to DSG3, primary screen, biochemical, bead-based, flow cytometry, scFv-GFP | DSG3-coupled beads, scFv-anti-DSG3-GFP binding; stronger effect = lower value | binding (percent of control), % at 10 µM | 310,000 compounds, 0.48% hits | AID 588358, 2011;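 active means binding more than 3 SD below its plate's average and above zero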
# Target sequence (P32926 whole entry, looked up): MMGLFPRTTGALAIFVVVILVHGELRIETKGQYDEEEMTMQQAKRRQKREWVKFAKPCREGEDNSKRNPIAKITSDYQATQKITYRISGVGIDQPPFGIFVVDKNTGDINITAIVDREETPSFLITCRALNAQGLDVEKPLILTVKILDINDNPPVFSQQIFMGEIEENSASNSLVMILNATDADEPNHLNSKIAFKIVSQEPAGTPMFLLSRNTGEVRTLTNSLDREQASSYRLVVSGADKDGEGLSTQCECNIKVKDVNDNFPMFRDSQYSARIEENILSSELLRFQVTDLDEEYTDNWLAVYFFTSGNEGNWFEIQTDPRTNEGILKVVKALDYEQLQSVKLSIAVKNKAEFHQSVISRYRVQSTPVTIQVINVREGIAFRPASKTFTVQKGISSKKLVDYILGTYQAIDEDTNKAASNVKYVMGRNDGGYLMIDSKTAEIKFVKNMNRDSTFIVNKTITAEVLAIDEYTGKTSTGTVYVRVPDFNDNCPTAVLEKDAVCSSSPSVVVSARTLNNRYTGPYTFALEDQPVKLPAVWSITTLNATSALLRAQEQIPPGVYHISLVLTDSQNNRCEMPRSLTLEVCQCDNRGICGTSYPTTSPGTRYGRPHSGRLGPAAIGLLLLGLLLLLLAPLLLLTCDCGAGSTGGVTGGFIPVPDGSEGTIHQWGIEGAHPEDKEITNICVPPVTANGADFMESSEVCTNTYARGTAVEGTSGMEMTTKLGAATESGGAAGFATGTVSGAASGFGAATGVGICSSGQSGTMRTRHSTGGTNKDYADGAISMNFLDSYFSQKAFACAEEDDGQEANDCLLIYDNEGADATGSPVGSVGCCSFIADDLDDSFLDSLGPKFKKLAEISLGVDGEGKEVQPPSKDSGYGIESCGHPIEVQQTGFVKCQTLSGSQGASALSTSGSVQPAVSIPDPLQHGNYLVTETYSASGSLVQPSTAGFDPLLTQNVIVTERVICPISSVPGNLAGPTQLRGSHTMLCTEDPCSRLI
# ADAM10 inh: human ADAM10 inhibitors, primary screen, biochemical, QFRET, HTS. inhibition, % at 7 µM. recombinant ADAM10, EDANS/DABCYL FRET peptide cleavage, 3 h. Disintegrin and metalloproteinase domain-containing protein 10 (Homo sapiens), O14672. 370,000 compounds, 0.62% hits. AID 720582, 2013;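 active means inhibition above a per-campaign cutoff equal to the mean of compounds falling between control-based bounds plus 3 SD, cut at about 20% in these data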;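 further: 0% = DMSO wells while the 100% control is not disclosed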
# ADAM17 inh: ADAM17 inhibitors, primary screen, biochemical, QFRET | Disintegrin and metalloproteinase domain-containing protein 17 (Homo sapiens), P78536 | recombinant ADAM17, EDANS/DABCYL FRET peptide cleavage | inhibition, % at 6.95 µM | 370,000 compounds, 0.83% hits | AID 720648, 2013;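 active means inhibition above the mean of compounds lying between control limits plus 3 SD, set per campaign, cut at about 8.5% in these data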;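 further: 0% = DMSO-only wells as the low control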
# MPTP block: mitochondrial permeability transition pore inhibitors, primary screen, biochemical, isolated mouse mitochondria, absorbance; Ca2+ swelling absorbance, 30 min; inhibition, % at 10 µM; 360,000 compounds, 1.4% hits; AID 602449, 2012;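 active means inhibition of 50% or more, scaled per plate between neutral and stimulator controls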;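 further: 0% = DMSO wells given calcium and 100% = 1 mM EGTA wells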
# rCAG RNA binder: binders of r(CAG) RNA repeats, primary screen, biochemical, fluorescence; r(CAG) RNA repeat, TO-PRO-1 dye displacement fluorescence; inhibition, % at 3 µM; 370,000 compounds, 1.3% hits;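 active means inhibition above the plate cutoff, the mean of all test compounds on that plate plus 3 SD, cut at about 35% in these data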;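 further: 0% = DMSO alone and 100% = 100 µM mitoxantrone as full dye displacement; higher means more dye released from RNA so lower well fluorescence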
# Rh123 counter: fluorescence retest of MPTP screen hits in isolated mitochondria, single concentration | shares compounds with MPTP block | membrane potential, Rhodamine 123 fluorescence | inhibition, % at 10 µM | 5,000 compounds, 78% hits; in the data active means inhibition above about 22%;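 further: 0% = DMSO vehicle and 100% = positive control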
# MPTP swell DR: mitochondrial permeability transition pore inhibitors, dose response, biochemical, absorbance, uHTS hits; shares compounds with MPTP block; AID 651561, 2012; isolated mitochondria swelling; IC50, µM; 780 compounds, 58% hits; in the data active means IC50 below about 20 µM
# MPTP cs DR: fluorescent counter-screen in isolated mitochondria, dose response, counter-screen for MPTP inhibitor project, biochemical, fluorescence, uHTS hits | 780 compounds, 49% hits | isolated mitochondria counterscreen, fluorescence read-out | IC50, µM | shares compounds with MPTP block | AID 651564, 2012; in the data active means IC50 below about 80 µM
# * = called active by the depositor; i = inactive; . = no result shown. Sampled rows, rich in hits. Any-hit rate of the full collection: about 4.7%.
SMILES,proKLK7 act,Pemphigus Ab inh,ADAM10 inh,ADAM17 inh,MPTP block,rCAG RNA binder,Rh123 counter,others
O=C(CSc1nc2ccccc2c(=O)[nH]1)Nc1ccc(C(=O)O)cc1,-1,.,-6,-4,-1,2,.,
CCc1cc(=O)oc2cc(OCC(=O)NCC3CCC(C(=O)O)CC3)ccc12 (stereo not drawn),1,101,-134,-30,-1,1,.,
NC(=S)n1[nH]c(-c2ccc([N+](=O)[O-])cc2)c(N=Nc2ccccc2[N+](=O)[O-])c1=O,0,74,-1,1,44,4,.,
COC(=O)C1=C(C)N(Cc2ccccc2C(F)(F)F)C(=NCC2CC2)NC1CCc1ccccc1 (stereo not drawn),1,.,-9,0,.,8,.,
Cc1cc(Nc2ccccc2)nc(NCc2ccccc2)n1,0,104,1,-3,90*,4,92*,
O=C(CCNS(=O)(=O)c1ccccc1C(F)(F)F)N1CCCCCCC1,-1,.,-8,0,1,0,.,
CCOC(=O)[C@]12CCCC3=C1N(CCC3)C(=O)[C@@H](CC(=O)N1CCC(c3ccccc3)CC1)C2,0,.,-2,-3,.,1,.,
O=C1Nc2cc(C(=O)NCCN3CCCCCC3)ccc2S/C1=C\c1ccccc1,0,110,-1,-3,76*,14,-17,
Cc1ccc(S(=O)(=O)N2CCCc3nc(-c4ccc(F)cc4)ccc32)cc1,0,.,-1,1,.,3,.,
CCCCc1ccc(NC(=S)Nc2ccc(Cl)c(S(=O)(=O)N(C)C)c2)cc1,0,106,1,2,97*,10,76*,
CCCOc1ccc(CSCCNC(=S)Nc2ccccc2)cc1,-1,94,7,4,95*,-4,94*,
O=C(N/N=C/c1cccc([N+](=O)[O-])c1O)C(O)(c1ccccc1)c1ccccc1,-1,97,3,0,2,20,.,
Cc1cc(C)cc(NC(=O)Nc2ccc3c(c2)CCC3)c1,0,93,-4,0,53*,1,94*,
CN(CCO)c1cccc2c1S(=O)(=O)N(Cc1cn(Cc3cccc(C(F)(F)F)c3)nn1)Cc1ccccc1O2,0,.,-9,1,.,0,.,
COc1ccc(N=Cc2cc(Cc3ccccc3Cl)cc([N+](=O)[O-])c2O)cc1OC,.,102,.,.,62*,.,-5,
CC(=O)N1c2ccccc2Oc2cc3ccccc3cc21,0,99,5,4,10,1,.,
COc1ccc(Cn2c(=O)oc3ccc(C)cc32)cc1OC,0,106,3,1,72*,5,35*,
CCCC(=O)Nc1ccc2oc(-c3ccncc3)nc2c1,3,84,-236,-64,0,-4,.,
CC(C)(C)NC(=S)Nc1ccc(Br)cc1,-1,107,-9,-3,51*,-2,66*,
S=C(NCc1ccco1)Nc1ccc(Oc2ccccc2)cc1,0,104,7,-1,78*,1,85*,
Cc1ccccc1NC(=O)Nc1ccc(C(F)(F)F)cc1,1,91,17,6,80*,4,87*,
COc1ccccc1CNc1nc(NCc2ccccc2F)c2sccc2n1,.,.,.,.,101*,.,104*,
O=C1c2cccc3c(N4CCCCC4)ccc(c23)C(=O)N1c1ccccn1,0,104,-3,-1,0,-14,.,
CCCOc1ccc2c(CC)cc(=O)oc2c1C,0,126,-229,-70,1,0,.,
FC(F)(F)c1nnc(Nc2ccc(Cl)cc2)s1,0,98,4,4,79*,0,75*,
SMILES,proKLK7 act,Pemphigus Ab inh,ADAM10 inh,ADAM17 inh,MPTP block,rCAG RNA binder,Rh123 counter,others
CC(C)C[C@H]1COc2cc(NCc3ccc(Cl)c(Cl)c3)ccc2S(=O)(=O)N1,0,.,-6,-3,.,2,.,
Cc1ccc(Cn2cc(COC(=O)N3CCCC3)nn2)cc1,0,.,-5,-1,.,1,.,
Cc1ccc(S(=O)(=O)N2CCN(C(=O)Cn3nc(C(=O)O)c4ccccc4c3=O)CC2)cc1,0,.,3,0,.,9,.,
CN(C)Cc1c(C(=O)N/N=C/c2cccc(OCc3ccccc3)c2)nnn1-c1nonc1N,0,98,-5,-3,65*,-1,80*,
COCCNC(=O)C1(C)CCCN(Cc2ccccc2N(C)C)C1 (stereo not drawn),0,.,-7,-5,1,-1,.,
Cc1cccnc1C1=NOC(Cc2ccccc2)C(=O)N1C (stereo not drawn),0,.,0,-3,0,0,.,
Cn1c(COc2ccccc2)nnc1SCC(=O)Nc1ccc(OCc2ccccc2)cc1,0,.,4,3,.,6,.,
O=C(CSc1nc(-c2cccs2)cc(C(F)(F)F)n1)Nc1cc(OCC(F)(F)C(F)F)cc([N+](=O)[O-])c1,0,107,-4,-3,93*,2,80*,
CC(C)(C)OC(=O)N1CCCC(C(=O)Nc2ccc(C(=O)NC3CC3)cc2)C1 (stereo not drawn),0,104,-18,-5,168*,-3,3,MPTP swell DR=>100;MPTP cs DR=>80
CCCCCc1nc2sc3c(c2c(=O)n1NC(=O)c1ccc([N+](=O)[O-])cc1)CC(C)(C)OC3,0,102,10,6,90*,20,76*,
CCC(C)[C@@H](NC(=O)OC(C)(C)C)c1nnc(S(=O)(=O)Cc2cccc(C)c2)o1 (stereo partly drawn),0,100,4,0,91*,-7,-4,
